# Test results: PubChem BioAssay AID624288 (National Center for Advancing Translational Sciences (NCATS), 2012)
# The whole screen tested about 340,000 compounds, of which about 1,400 (0.41%) were called active. Roughly 4% stayed inconclusive and do not appear here. The list comes from a sample in which actives are over-represented; it also holds similar structures and randomly drawn compounds. Values without a mark were called inactive. Calls come from the whole dose curve; cell line not stated here.
# Experiment: qHTS for Antagonists of gsp, the Etiologic Mutation Responsible for Fibrous Dysplasia/McCune-Albright Syndrome: qHTS; note: nearly all actives have a fitted effect of over 65% in size
# Details: gsp-mutant cells, cAMP HTRF, 30 min; series mostly up to 76.9 µM; activity change, negative = inhibition: at the top concentration
# Excerpt: McCune-Albright syndrome (MAS) is a rare disease caused by somatic mutations in Gsgsp), a widely expressed protein central in signal transduction from G-coupled protein receptors (GPCRs). The disease symptoms are diverse, owing to the fact that the patients are mosaics with varying degrees of tissue involvement. Greater than 90% of the mutations in Gs in MAS occur at the R201 position and are equally divided between R201H and R201C. The R201 residue is central in the intrinsic GTPase activity of Gs and the H and C mutations lead to loss of, or impairment of, the GTPase activity. The intrinsic GTPase activity is necessary to terminate the interaction between Gs and adenylate cyclase, and to terminate the cAMP-mediated signaling of the given GPCR pathway. Thus, these activating mutations lead to ligand-independent activation of GPCR pathways. The tissue phenotype is determined by the role of Gs in the function of a given cell, and excess Gs/cAMP signaling in that cell. For example, pituitary somatotrophs overproduce growth hormone in a growth hormone releasing hormone-independent fashion, and gigantism/acromegaly ensues. Skeletal stem cells in the bone marrow behave as if they are under constant parathyroid hormone stimulation and fail to differentiate into osteoblasts and osteocytes, and proliferate as immature osteogenic cells and lead to the marrow fibrosis of fibrous dysplasia of bone. The goal of this project is to identify molecules with inhibitory activity at gsp mutations that will not only allow for in-depth study of the underlying molecular and cellular pathophysiology, but also serve as compounds from which drugs to treat FD/MAS can be developed NIH Chemical Genomics Center [NCGC] NIH Molecular Libraries Probe Centers Network [MLPCN] MLPCN Grant: IRP-FT-DE-2011-01 Assay Submitter (PI): Michael Collins, NIDCR
# 1.#Seed 2000 cells/well in 6 ul DMEM 10% FBS, 1% Pen/Strep, 0.5 mg/ml G418 2.#Incubate 16-24 hr at 37C, 5% CO2, 95% humidity 3.#Aspirate leaving 1 ul residual volume 4.#Dispense 5 ul/well DPBS + 1 mM CaCl2, 0.5 mM MgCl2, 0.05% BSA, 0.005% Tween 20 5.#Aspirate leaving 2 ul residual volume 6.#Dispense 23 nl/well compounds in DMSO 7.#Dispense 1 ul/well 300 uM Ro-20174 in DMEM 10% FBS 8.#Incubate 30 min at 37C, 5% CO2, 95% humidity 9.#Dispense 1.5 ul/well HTRF reagent: cAMP-d2 in lysis buffer 10.#Dispense 1.5 ul/well HTRF reagent: anti-cAMP antibody-K in lysis buffer 11.#Incubate 30 min at room temperature 12.#Detect HTRF signal using EnVision plate reader
# % is set by controls: 0 for no effect and ±100 for the full control effect; potency is the fitted concentration of half-maximal effect.
Structure (SMILES),"activity change, negative = inhibition",Potency
COc1ccc(CCC(=O)Nc2ccc(Cl)c(S(=O)(=O)N3CCOCC3)c2)cc1OC,-29.5%,
CCOc1ccc2c(c1)C(c1ccc(C)cc1)=NNC(c1ccc(C)cc1)=N2,-5.6%,
O=C(Nc1nncs1)c1cccc(S(=O)(=O)N2CCCCC2)c1,-3.16%,
CC(=O)N1CCc2ccc(N)cc21,-6.4%,
COc1ccc(Nc2ccc3ccccc3c2)cc1,0.49%,
Cc1ccc(C)c(N2CCN(C(=O)CCCCCn3c(=S)[nH]c4ccc(N5CCOCC5)cc4c3=O)CC2)c1,,28.2 µM (active)
O=C(Nc1nc2ccccc2s1)c1ccc2c(c1)OCO2,-20.8%,
CC1CN(Cc2ccccc2)C(=S)NC1=O (stereo not drawn),11.6%,
Cc1c(CN2CC[C@@H](N3CCN(c4ccccn4)CC3)[C@H](O)C2)[nH]c2ccc(F)cc12,4.63%,
Cn1c(=O)[nH]c2c(c(C(=O)O)nn2C)c1=O,12.5%,
Cc1ccc(C(=O)OCC(=O)N2CCCCCC2)cc1S(=O)(=O)N1CCOCC1,-6.68%,
CCCN(CC(=O)Nc1ccccc1C)C(=O)c1ccc(OCC(=O)N2CCOCC2)c(OCC)c1,-2.96%,
CC(=O)Oc1ccc2c(c1)C(=O)c1ccccc1C2=O,-0.802%,
CCCCN1CC(COCc2ccccc2)OCCS1(=O)=O (stereo not drawn),12.5%,
Cc1cc2ccccn2c1C(=O)c1cccc(S(=O)(=O)N2CCOCC2)c1,,31.6 µM (active)
COc1ccccc1NC(=O)N(O)C1(C#N)CCCCC1,10.5%,
CCCCN1CC(COc2ccccc2)Oc2cccc(F)c2S1(=O)=O (stereo not drawn),-12.9%,
O=C1OC(Oc2ccc(Br)cc2)(c2ccccc2)c2ccccc21 (stereo not drawn),-18%,
CC(=O)C12CC(C)=C(C)CC1CC1C3CCC4=CC(=O)CCC4(C)C3CCC12C (stereo not drawn),-11.6%,
CC(=O)c1ccc(NC(=O)C(C)OC(=O)c2ccc(NS(=O)(=O)c3ccc4[nH]c(=O)[nH]c4c3)cc2)cc1 (stereo not drawn),3.15%,
NC(=O)C1(Nc2ccc([N+](=O)[O-])cc2)CCCC1,7.87%,
Cc1onc(-c2c(F)cccc2Cl)c1C(=O)Nc1cccc(S(=O)(=O)N2CCCCC2)c1,-15.9%,
CC(=O)NCC(=O)NC1CCCc2c1cnn2-c1ccccc1F (stereo not drawn),2.94%,
COc1ccc(N(C)S(=O)(=O)c2ccc3c(c2)CC(C)N3C(=O)C2CC2)c(OC)c1 (stereo not drawn),,31.6 µM (active)
CC(C)OCCCNC(=O)c1cc(Sc2ccc(F)cc2)nc2ccccc12,16%,
O=C(OCCOc1ccccc1F)c1cc(S(=O)(=O)N2CCOCC2)ccc1F,-15.2%,

Structure (SMILES),"activity change, negative = inhibition",Potency
O=C(Nc1ccccc1)c1ccccc1NC(=O)C(F)(F)F,,31.6 µM (active)
CN1CCOC1c1ccc(C2OCCN2C)cc1 (stereo not drawn),-2.61%,
O=C(O)C(CCc1ccccn1)c1ccccc1 (stereo not drawn),1.38%,
O=C(CCCCCCCC(=O)N1CCCCC1)N1CCCCC1,5.76%,
COc1ccc(OC)c(Cc2cnc3nc(N)nc(N)c3c2C)c1,-2.01%,
O=C(NCCc1csc(-c2ccccc2)n1)c1ccccc1F,-20.8%,
CCOC(=O)N(Cc1ccccc1)C1CC1,12.5%,
Cc1ccc(OCCNC(=O)c2cccc(S(=O)(=O)N3CCN(Cc4ccccc4)CC3)c2)cc1,-9.83%,
CCCCNC1(C#N)CCN(Cc2ccccc2)CC1,-5.64%,
NS(=O)(=O)c1cccc(NC(=O)CSc2nc3ccccc3n2-c2ccccc2)c1,,28.2 µM (active)
Cc1noc(C)c1NC(=O)Nc1ccc2c(c1)C(=O)N([C@H](C)CO)C[C@H](C)[C@@H](CN(C)S(=O)(=O)c1cn(C)cn1)O2,8.95%,
O=C(Nc1nnc(S(=O)(=O)N2CCCCCC2)s1)c1cccc(Br)c1,,28.2 µM (active)
O=C(CCCN1C(=O)/C(=C/c2cccs2)SC1=S)Nc1ccc(O)cc1,-10.1%,
CCc1nc(C)cn1S(=O)(=O)c1cc(OC)c(C)cc1C,,31.6 µM (active)
COC1C(CO)OC(n2cnc3c(=S)nc(N)[nH]c32)C1O (stereo not drawn),-0.246%,
CCN(CC)CCCN1C(=O)C(=O)/C(=C(/O)c2c(C)nc3ccccn23)C1c1ccc(C)o1 (stereo not drawn),8.42%,
COc1cc(NC(=O)C2=CC(c3ccco3)=NS(=O)(=O)N2C)cc(OC)c1OC,-2.3%,
CC(C)Cc1nnc(N)s1,5.9%,
CCOC(=O)[C@H]1[C@H]2COc3ccc(Br)cc3[C@@H]2N2C(=O)CN(C)C(=O)[C@@]12C,0.52%,
Cc1nc2ccc(NC(=O)c3cccc(S(=O)(=O)N4CCOCC4)c3)cc2s1,-11.8%,
COc1ccc(Cl)cc1C=CC=Nc1ccc(S(N)(=O)=O)cc1,0.98%,
CC(=O)OC(C)C[N+](C)(C)C (stereo not drawn),1.38%,
Cc1[nH]n(-c2cccc(Cl)c2)c(=O)c1-c1ccc(Cl)cc1,,28.2 µM (active)
COc1cc(NC(=O)C2=CC(c3ccc(C)cc3)=NS(=O)(=O)N2C)cc(OC)c1OC,-12.6%,
O=C(NCC1(N2CCCCC2)CCCCC1)c1cccc(S(=O)(=O)Nc2ccccc2Cl)c1,-6.06%,
COc1cccc(C(=O)OCC(=O)c2[nH]c(C)c(C(C)=O)c2C)c1,9.61%,

Structure (SMILES),"activity change, negative = inhibition",Potency
CC(=O)N1CCCc2cc(S(=O)(=O)N3CCCC(C(=O)N4CCN(c5cccc(Cl)c5)CC4)C3)ccc21 (stereo not drawn),,28.2 µM (active)
Cc1ccc(/C=C2\SC(=S)N(CCC(=O)Nc3ccc(O)cc3)C2=O)cc1,4.75%,
FC(F)(F)c1ccc(-c2cccc3c2C2CC3CCN2Cc2ccccc2)cc1 (stereo not drawn),-6.66%,
COc1ccc(NC(=O)C2=CC(c3ccc(OC)c(OC)c3)=NS(=O)(=O)N2C)cc1,,39.8 µM (active)
OCC(O)C1OCOC(C(O)CO)C1O (stereo not drawn),-2.27%,
O=C(NCc1ccccc1)c1cccc(NC(=O)C2CCCCC2)c1,-0.777%,
COc1cccc(C(=O)Nc2nnc(S(=O)(=O)N3CCOCC3)s2)c1,-6.83%,
Cc1noc(C)c1NC(=O)Nc1ccc2c(c1)C(=O)N([C@H](C)CO)C[C@H](C)[C@@H](CN(C)C(=O)Nc1ccccc1)O2,-0.581%,
O=C1C(Cl)=C(Oc2ccccc2)C(=O)c2ccccc21,,39.8 µM (active)
Cc1cc(C(=O)NC2CCCc3c2cnn3-c2cccc(C)c2C)c(C)o1 (stereo not drawn),-32.6%,
Cc1ccc(C2=Nc3c(ccc4ccccc34)C(c3ccncc3)=NN2)cc1,,31.6 µM (active)
N#CC1(Nc2ccc(-c3ccc(Cl)cc3)cc2)CCCC1,2.59%,
COc1ccc(N2CCN(C(=O)CNC(=O)c3ccc(Br)o3)CC2)cc1,5.12%,
Cc1ccc(-c2csc(-c3c[nH]c4ccccc34)n2)cc1,-14.8%,
CC(=O)Nc1ccc(S(=O)(=O)N2CCN(CCCOc3cc(C)ccc3C)CC2)cc1,,31.6 µM (active)
O=C(c1cccnc1)N(Cc1ccccc1)C(=O)c1cccnc1,5.46%,
CCCCN(C(=O)c1cccc(N2C(=O)c3ccccc3C2=O)c1)c1c(N)n(CCCC)c(=O)[nH]c1=O,5.59%,
COC(=O)c1ccc(COc2ccc(/C=C/C(=O)c3ccc(OC)c(CSCC(=O)O)c3)cc2OC)cc1,,39.8 µM (active)
Cc1ccc(S(=O)(=O)c2cc3c(=O)n4cccc(C)c4nc3n(CCc3ccccc3)c2=N)cc1C,8.56%,
c1ccc(-c2c[nH]c(-c3ccccc3)c2)cc1,-13.3%,
COc1cc(C2c3cc4c(cc3C(O)C3COC(=O)C23)OCO4)cc(OC)c1OC (stereo not drawn),16.2%,
Cc1nc(N)nc(Cl)c1CCC1OCCO1,9%,
C=CC(=O)Nc1ccc(Nc2ccnc(Nc3ccc(N4CCN(C)CC4)cc3)n2)cc1,-4.93%,
COc1ccc(-n2cnc3cc(NCc4ccco4)ccc32)cc1,-16%,
COc1cccc(C(=O)Nc2nnc(S(=O)(=O)N3CCCCC3)s2)c1,-14.2%,
CCn1c(=O)c(C(=O)NCc2ccc3c(c2)OCO3)c(O)c2ccccc21,-3.59%,

Structure (SMILES),"activity change, negative = inhibition",Potency
CC(=O)OCCC(C)C,9.48%,
CC12CCCCC1=CC(=O)CC2 (stereo not drawn),-0.525%,
CC(=O)c1c(C)[nH]c(C(=O)COC(=O)c2cccs2)c1C,2.97%,
O=C(CC(O)(C(F)(F)F)C(F)(F)F)Nc1ccc(Cl)c(Cl)c1,,7.08 µM (active)
CCOC(=O)c1ccccc1OC(=O)Oc1ccccc1C(=O)OCC,-13%,
CCc1c(Nc2ccccc2Cl)nc(N)[nH]c1=O,8.47%,
Cc1ccc(Nc2c(O)nc[nH]c2=O)cc1C,-0.0318%,
CSc1nnc(NC(=O)c2nc(S(=O)(=O)Cc3ccc(C)cc3)ncc2Cl)s1,,15.8 µM (active)
O=C(O)c1ccc(NN=CC2=C(N3CCOCC3)/C(=C/c3ccccc3)CC2)cc1,,10 µM (active)
CCN1C[C@@H]2[C@@H]3C(=O)N(Cc4ccccc4)C(=O)[C@@H]3[C@](C)(C1=O)N2C(=O)c1ccc(C(C)(C)C)cc1,0.48%,
COc1ccc2oc(N)nc2c1,7.22%,
COc1ccc(CCNC(=O)COc2cc(C)cc3oc(=O)c(C)c(C)c23)cc1OC,4.24%,
Cc1ccc(S(=O)(=O)N2CCN(C(=O)c3cc(S(=O)(=O)N4CCOCC4)ccc3F)CC2)cc1,6.87%,
COC(=O)Cc1nc2c(N)nc(N)nc2[nH]c1=O,-0.61%,
COc1ccc(-c2oc3ncn(Cc4ccco4)c(=N)c3c2-c2ccc(OC)cc2)cc1,,50.1 µM (active)
O=C(Cc1ccc(S(=O)(=O)N2CCOCC2)s1)Nc1ccc(Br)c(C(F)(F)F)c1,-38.2%,
S=C(Nc1ccccc1)Nc1ccc2ccccc2c1,2.23%,
O=C(c1cccc(F)c1)N1CCN(c2ccc([N+](=O)[O-])c(N3CCCCC3)c2)CC1,-11.9%,
COc1ccc(CNC(=O)COC(=O)c2ccc(C)c(S(=O)(=O)N3CCOCC3)c2)cc1OC,-4.89%,
CC(=O)NCCC(=O)Nc1nc(-c2ccc3c(c2)OCCO3)cs1,1.23%,
O=C(c1ccc(N2CCOCC2)c([N+](=O)[O-])c1)N1CCN(c2ccccc2F)CC1,-2.65%,
O=C(NCc1ccc2c(c1)OCO2)c1cc(F)c(F)cc1Cl,-9.25%,
Cc1ccc(CS(=O)(=O)c2ncc(Cl)c(C(=O)Nc3nnc(C)s3)n2)cc1,,31.6 µM (active)
CN(CCO)S(=O)(=O)c1ccc2c(c1)C(=O)c1cc(S(=O)(=O)N(C)CCO)ccc1-2,,8.91 µM (active)
Cn1c2ccccc2c(=O)c2c(=O)n(Cc3ccco3)c(COc3ccccc3)nc21,-3.84%,
